Where “and” joins values, the source holds several entries; their conditions need not be identical. Equal values may be shown once. More than one record can exist for a structure, and the calls need not agree. Calls of active or inactive are those of the source. How the source made its calls: active means hit-call score of the fitted dose curve at least 0.9, where 1 is the maximum; inactive means score below 0.9.
These compounds were tested on Decorin, DCN (gene 1634) (assay: BSK_MyoF_Decorin: BioMAP Diversity Plus: MyoF Assay for Decorin Biomarker Activity (AID 2284265)). Settings: primary human lung fibroblasts.
How it was run: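 ELISA readout of decorin, 24 h post-dosing; primary human lung fibroblast (MyoF) culture; gain-of-signal fit vs DMSO baseline.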

| SMILES | outcome | AC50 |
| --- | --- | --- |
| CC(C)(C)C(=O)CC(=O)C(F)(F)C(F)(F)C(F)(F)F | inactive |  |
| O=C(O)C(F)(F)C(F)(F)OC(F)(F)F | inactive |  |
| OCC(F)(F)C(F)(F)C(F)(F)C(F)(F)C(F)(F)C(F)(F)F | inactive |  |
| FC(F)(F)C(F)(F)C(F)(F)C(F)(F)C(F)(F)C(F)(F)C(F)(F)Br | inactive |  |
| C=C(C)C(=O)OCC(F)(F)C(F)(F)C(F)(F)F | inactive |  |
| OCC(F)(F)C(F)(F)C(F)(F)C(F)(F)C(F)(F)C(F)F | inactive |  |
| C=CC(F)(F)C(F)(F)C(F)(F)C(F)(F)C(F)(F)C(F)(F)C(F)(F)C(F)(F)F | inactive |  |
| Cc1ccc(S(=O)(=O)OCC(F)(F)C(F)(F)C(F)(F)C(F)(F)C(F)(F)C(F)F)cc1 | inactive |  |
| N=C(N)C(F)(F)C(F)(F)C(F)(F)C(F)(F)C(F)(F)C(F)(F)C(F)(F)F | inactive |  |
| CCO[Si](CCC(F)(F)C(F)(F)C(F)(F)C(F)(F)C(F)(F)C(F)(F)F)(OCC)OCC | inactive |  |
| FC(F)(F)C(F)(F)CNCC(F)(F)C(F)(F)F | inactive |  |
| C=CC(=O)OCC(F)(F)C(F)(F)C(F)(F)C(F)(F)COC(=O)C=C |  | 15.7 µM (active) and 17 µM (active) |
| FC(F)(F)C(F)(F)C(F)(F)C(F)(F)C(F)(F)C(F)(F)CC1CO1 (configuration not stated) | inactive |  |
| OCCCC(F)(F)C(F)(F)C(F)(F)F | inactive |  |
| O=C(Cl)C(F)(F)C(F)(F)C(F)(F)C(F)(F)C(F)(F)C(F)(F)C(F)(F)C(F)(F)F | inactive |  |
| O=C(O)C(F)(F)C(F)(F)C(F)(F)C(F)(F)C(F)(F)C(F)(F)C(F)(F)C(F)(F)Cl | inactive | 21.3 µM (active) |
